This is an account of results in PubChem BioAssay AID1376 (SRMLSC, 2008).

In general, inhibition refers to the relative decrease from the control value, in per cent.

Values joined by “and” are separate entries in the source; they are usually repeats but may differ in a detail not shown here. Equal values may be shown once. Hit rate of the full screen: of about 220,000 compounds, about 530 (0.24%) were called active. This is one part of a sample in which actives are shown more often than they occur. Rule as the data show it: active = inhibition above about 13%; inconclusive = no clear call, values can overlap the other calls; inactive = below that. Potency and affinity values are given separately.

The test deals with Bifunctional protein GlmU (Mycobacterium tuberculosis (strain ATCC 25618 / H37Rv)) (UniProt P9WMN3). Put plainly: inhibition of mycobacterial GlmU enzyme – biochemical, glucosamine-1-phosphate acetyltransferase (AID 1376).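 Also: 0% = complete reaction with vehicle and 100% = reaction without substrate.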 Particulars: M. tuberculosis GlmU acetyltransferase enzyme assay; active compounds read high;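 tested at 30 µM in the primary screen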.
Chain of Bifunctional protein GlmU (Mycobacterium tuberculosis (strain ATCC 25618 / H37Rv)) (P9WMN3 whole entry, looked up): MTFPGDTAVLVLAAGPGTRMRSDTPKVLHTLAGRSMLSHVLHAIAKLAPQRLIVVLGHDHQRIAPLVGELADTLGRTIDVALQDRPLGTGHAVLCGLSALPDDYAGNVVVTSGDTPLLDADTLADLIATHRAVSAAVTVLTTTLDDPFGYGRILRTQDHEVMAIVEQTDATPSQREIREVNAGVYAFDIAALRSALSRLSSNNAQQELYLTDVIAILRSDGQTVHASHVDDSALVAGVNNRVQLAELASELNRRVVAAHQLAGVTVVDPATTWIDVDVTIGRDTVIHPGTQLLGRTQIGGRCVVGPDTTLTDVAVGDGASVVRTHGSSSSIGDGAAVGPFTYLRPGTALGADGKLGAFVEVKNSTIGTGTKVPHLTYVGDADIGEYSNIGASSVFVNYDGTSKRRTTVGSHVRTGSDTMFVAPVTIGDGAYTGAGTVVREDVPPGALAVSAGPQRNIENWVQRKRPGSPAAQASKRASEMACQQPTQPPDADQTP
As for `CCCCOc1ccc(Cc2n[nH]c(=S)n2N)cc1`, the inhibition was 12.8% (active). With `CC(C)(C)C(=O)COC(=O)c1cccc(NC(=O)c2ccco2)c1`, the inhibition was 3.57% (inactive). Turning to `COc1ccc(NC(=O)c2ccccc2-c2ccccc2)c(C)c1`, the inhibition is -1.21% (inactive). Take `O=C(c1cc(-c2ccc(Cl)cc2)on1)N1CCOCC1`: the inhibition is 3.17% (inactive).

`Cc1ccc(S(=O)(=O)Nc2nccs2)cc1[N+](=O)[O-]`: the inhibition is -3.62% (inactive).

As to `CS(=O)(=O)N1CCC(C(=O)Nc2ccc(OCc3ccccc3)cc2)CC1`, the inhibition was 0.13% (inactive).

Take `CCc1nnc(NC(=O)CSc2nc(-c3ccccc3)nc3ccccc23)s1`: the inhibition was -1.88% (inactive). Turning to `Cc1nn(Cc2c(F)cccc2Cl)c(C)c1NC(=O)C1CC1`, the inhibition is 1.68% (inactive).

On to `CN1CCN(C2=C(Cl)C(=O)N(Cc3ccccc3)C2=O)CC1`, for which the inhibition is -1.86% (inactive). For the compound `C/C(=C\c1ccccc1)CN1CCN(c2ccccc2)CC1`, the inhibition was 2.64% (inactive).

For `O=C1OCc2cccc([N+](=O)[O-])c21`, the inhibition was 7.84% (inactive).

Turning to `CNc1ccc(Br)cc(C(=O)/C=C/c2cccc(OC)c2OC)c1=O`, the inhibition is 0.88% (inactive). In the case of `OCCN1CCN(c2ncnc3sc(-c4ccccc4)cc23)CC1`, the inhibition is 0.73% (inactive).

Turning to `O=C(Nc1ccc(O)cc1C(=O)O)c1ccc2c(c1)C(=O)N(Cc1ccco1)C2=O`, the inhibition is 4.38% (inactive). As to `COc1ccc(OC)c(NC(=O)NC2(C(F)(F)F)Oc3ccccc3O2)c1`, the inhibition was -3.98% (inactive). As for `CCn1c2ccccc2c2cc(NC(=O)CSc3nnc(-c4ccc(OC)cc4)n3N)ccc21`, the inhibition is 1.4% (inactive). Regarding `COc1cccc(/C=N/n2c(-c3ccco3)nc3ccccc3c2=O)c1OC`, the inhibition is -2.22% (inactive).

For `CNC(=S)Nc1ccc(Nc2ccccc2)cc1`, the inhibition is 1.36% (inactive). In the case of `CCCNC(=O)Nc1ccsc1C(=O)OC`, the inhibition is -1.89% (inactive). With `O=C(CSCc1ccccc1F)NCc1ccc(F)cc1`, the inhibition was -1.92% (inactive). `N#C/C(=C/c1cccn1-c1cccc(C(=O)O)c1)c1ccc(F)cc1`: the inhibition was 2.91% (inactive). With `CC(=O)NCc1c(Cl)cccc1-n1cccc1`, the inhibition was -2.69% (inactive). For the compound `COc1ccc(/C=N/n2c(-c3cc(C)[nH]n3)n[nH]c2=S)cc1OC`, the inhibition is 5.27% (inactive). With `CC(/C=C/c1ccccc1)=N\NC(=O)c1ccncc1`, the inhibition was 2.68% (inactive).

`Clc1ccc(N=c2ssnc2Cl)cc1`: the inhibition is 19.9% (active). As for `O=C1N=C(N2CCOCC2)S/C1=C\c1ccc(-c2ccccc2Cl)o1`, the inhibition was 2.7% (inactive).

`COC(=O)CCC(=O)NC(=S)Nc1ccccc1F`: the inhibition was -2.07% (inactive). The figure for `COc1ccc2c(c1)CCc1c(C(=O)N3CCc4ccccc4C3)noc1-2` is 5.33% (inactive). Turning to `O=c1/c(=C\c2cc([N+](=O)[O-])cc([N+](=O)[O-])c2O)sc2nc3ccccc3n12`, the inhibition was 33.8% (active).

On to `O=C(Nc1ccc2nc(-c3ccco3)c(-c3ccco3)nc2c1)N1CCN(c2ccccn2)CC1`, for which the inhibition was 12.6% (inactive). Regarding `O=c1/c(=C\c2cccn2-c2ccccc2)sc2nc3ccccc3n12`, the inhibition was -1.22% (inactive). For `CCOc1ccc(/C=C2\SC(=S)NC2=O)cc1OC` the value was 0.99% (inactive); for `O=c1c(C(c2ccccc2)c2c(O)nc3n(c2=O)CCS3)c(O)nc2n1CCS2`, 3.94% (inactive); for `O=C(NCc1ccncc1)C(=O)C1C(=O)Nc2ccccc21` (configuration not stated), -1.35% (inactive). Take `COc1ccccc1OCc1ccc(C(=O)NCC2CCCO2)o1` (configuration not stated): the inhibition is 1.7% (inactive). With `CCOC(=O)N1CCC(N(CCN(C)C)C(=S)Nc2ccccc2Cl)CC1`, the inhibition is 0.75% (inactive). Turning to `Cc1cccc2cc(C#N)c(NCc3ccccc3)nc12`, the inhibition is 1.49% (inactive). The figure for `CCN(CC)S(=O)(=O)c1ccc(N2CCOCC2)c(NC(=S)NC(=O)c2ccco2)c1` is 14.6% (active); for `O=C(O)CSc1nc2ccccc2s1` it is -6.75% (inactive) and -0.54% (inactive); for `COc1cc(C(=O)Nc2ccncc2)c([N+](=O)[O-])cc1OC` it is 6.59% (inactive).

Take `Nc1ccc2nc3c(=O)n(C4CCCCC4)c(=O)[nH]c3nc2c1`: the inhibition is -0.52% (inactive). Regarding `N#CC12CCCCC1CC1CCCCC1(C#N)N2CCO` (configuration not stated), the inhibition was 0.23% (inactive). For `O=C(Nc1ccc(N2CCN(C(=O)c3cccs3)CC2)cc1)c1cccnc1`, the inhibition is -0.33% (inactive). Regarding `CC(C)(C)NC(=O)NC(=O)COC(=O)c1ccc2c(c1)S(=O)(=O)N=C1CCCCCN12`, the inhibition was -5.9% (inactive).

For the compound `Cc1ccc(C2=NC(=O)/C(=C/c3cc(O)c(O)c(Br)c3)S2)cc1`, the inhibition is 17.7% (active). For `COCCCN1C(=O)CS/C1=N\S(=O)(=O)c1ccccc1` the value was 5.52% (inactive). The figure for `COC(=O)c1ccc(S(=O)(=O)N2CCCCCC2)n1C` is 12.8% (active). As for `C/C=C(\C)CN1CCN(c2cc(C)ccc2C)CC1`, the inhibition was -5.99% (inactive). For `Cc1ccc(/C=C2/NC(=O)N(Cc3ccccc3)C2=O)o1`, the inhibition is -1.11% (inactive). For `COc1ccc(C(C(=O)NC(C)(C)C)N(CC2CCCO2)C(=O)CCC(=O)Nc2cc(C)on2)cc1` (configuration not stated) the value was 16.9% (active); for `O=C1NC(=O)N(Cc2ccccc2Cl)C(=O)/C1=C/c1cccs1`, 1.69% (inactive). Consider `CCCS(=O)(=O)N1CCC(C(=O)N2CCN(Cc3ccccc3)CC2)CC1`, for which the inhibition was 30.1% (active). For `Cc1nn(-c2cccc(C(F)(F)F)c2)c(Cl)c1/C=N/Nc1cccc(C(=O)O)c1` the value was -2.39% (inactive); for `O=C1NC(=S)N(Cc2ccco2)C(=O)/C1=C\c1cccs1`, 96% (active). With `CC(C)(Oc1ccc(CCNC(=O)c2ccc(-c3ccc(Cl)cc3)o2)cc1)C(=O)O`, the inhibition is 8.95% (inactive).

For `Cc1cccc(NC(=O)CN2C(=O)S/C(=C\c3ccc(-c4cccc(C(=O)O)c4C)o3)C2=O)c1`, the inhibition is 5.54% (inactive). Consider `Cc1cc(C)c2c(=O)n(CC(=O)Nc3ccc(Cl)cc3)sc2n1`, for which the inhibition was 13% (active). As for `O=CC(Br)P(=O)(N1CCOCC1)N1CCOCC1` (configuration not stated), the inhibition is 13.9% (active). `CC(=O)Nc1ccc(/C=C(\C#N)C(=O)NC2CCCCC2C)cc1` (configuration not stated): the inhibition is 3.98% (inactive). For `Nc1c(C(=O)N2CCCCC2)sc(=S)n1-c1ccccc1`, the inhibition was -0.25% (inactive). In the case of `CCOC(=O)c1cc(-c2ccc(F)cc2)n(CC(=O)Nc2nccs2)c1C`, the inhibition is -5.76% (inactive).

With `Nc1c(C(=O)N2CCOCC2)sc(=S)n1-c1ccccc1`, the inhibition is 13.9% (active). For `O=c1oc2ccccc2c(Nc2ccccc2)c1[N+](=O)[O-]`, the inhibition is 0.42% (inactive). As to `CCOc1ccccc1CNc1ccc(O)cc1`, the inhibition is 12.9% (active). In the case of `COC(=O)C1C(c2ccccc2)C=CC(c2ccccc2)C1C(=O)O` (configuration not stated), the inhibition is 2.66% (inactive). For `COc1ccc(/C=N/Nc2nc3ccccc3s2)cc1O`, the inhibition was -3.48% (inactive).

For `COc1cc(N(C(=O)Cc2cccs2)C(C(=O)NC2CCCCC2)c2cccc(OC)c2OC)ccc1-n1cnnn1` (configuration not stated), the inhibition is -6.93% (inactive).

For the compound `COc1ccc(OC)c(NC=C2C(=O)OC3(CCCCC3)OC2=O)c1`, the inhibition was 2.73% (inactive). For `O=C(O)c1cc(-c2ccc(/C=C3\NC(=O)N(c4ccc(Cl)cc4)C3=O)o2)ccc1Cl`, the inhibition is 27% (active). On to `COC(=O)c1ccc(N=NNc2ccccc2)cc1`, for which the inhibition is 4.94% (inactive). Regarding `CCOc1ccccc1NC1=C(Cl)C(=O)N(c2ccc(OC)cc2)C1=O`, the inhibition is -5.57% (inactive). With `CC(=O)N1N=C(c2cccs2)CC1c1cccs1` (configuration not stated), the inhibition is -7.39% (inactive). The figure for `Cc1ccc(-n2c(C)cc(/C=C3/C(=N)N4C(c5ccccc5)=CSC4=NC3=O)c2C)cc1` is 7.47% (inactive); for `Cc1nnc(SCC(=O)Nc2cc(-c3cc(C)c(C)cc3C)nn2-c2ccccc2)s1` it is -5.02% (inactive). Regarding `COc1ccc(S(=O)(=O)N2CCOCC2)cc1NC(=O)COC(=O)c1ccc(C)s1`, the inhibition was 0.67% (inactive). For the compound `COc1cc(Nc2ncnc(N)n2)cc(OC)c1OC`, the inhibition was 3.26% (inactive). Consider `CN1CCc2nc(SCc3ccccc3Br)c(C#N)cc2C1`, for which the inhibition is -4.18% (inactive). For the compound `O=[N+]([O-])c1ccc2nccn2c1`, the inhibition was 2.74% (inactive). Regarding `Cc1ccc(NC(=O)N2CCC(NC(=O)C(C)(C)C)CC2)cc1`, the inhibition was 2.86% (inactive). On to `Cc1ccc(Sc2cc(C(F)(F)F)nc(N(C)C)n2)cc1`, for which the inhibition is -0.68% (inactive). Turning to `Cc1ccc(N2C(=O)c3ccccc3C2C(=O)c2cc(C)ccc2O)cc1` (configuration not stated), the inhibition is -7.05% (inactive). For the compound `O=c1oc2ccccc2c(Nc2ccc(O)cc2)c1[N+](=O)[O-]`, the inhibition is 13.3% (active). With `Cn1c(SCC(=O)O)nnc1-c1ccc2ncccc2c1`, the inhibition is -1.41% (inactive).

Take `CCOC(=O)CNC(=O)CSc1nc2sc(C)c(C)c2c(=O)n1C`: the inhibition was 15% (active). With `Cc1ccsc1/C=N/NC(=S)NCc1ccccc1`, the inhibition is 0.62% (inactive). `COc1cc(CNCc2c[nH]c3ccccc23)cc(OC)c1`: the inhibition is 0.77% (inactive). Consider `O=C(O)Cn1nc(-c2ccccc2)oc1=O`, for which the inhibition is 12.9% (active). For `O=C(NC1CCCCC1)Oc1cc2oc(=O)sc2cc1Br`, the inhibition is -0.42% (inactive). The figure for `Cc1ccc(-c2nc3ccccc3s2)cc1NC(=S)NC(=O)/C=C/c1ccco1` is 3.24% (inactive); for `CCN(CC)c1ccc(C=C2C(=O)OC3(CCCCC3)OC2=O)cc1` it is -3.43% (inactive). As to `COc1ccc(CCNC(=O)c2ccc3ccccc3n2)cc1OC`, the inhibition was 1.59% (inactive).

Turning to `N#Cc1cc(C(=O)c2cc(Cl)ccc2O)cn(CC2CCCO2)c1=O` (configuration not stated), the inhibition is 1% (inactive).
